Most compounds without a hit are left out; they make up all but 1.3% or so of the library.
BRCA1 expr up: increases BRCA1 expression; MCF7-BRCA1-FFLuc reporter, luminescence, 48 h; response scale: scaled: vehicle 0%, 10 µM genistein 100%; Potency, µM (highest dose often 46.1 µM), hits mostly activators; actives 1.1% (n = 380,000); AID 624202; note: nearly all actives have a fitted effect of over 80% in size
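First, MCF7-BRCA1-FFLuc cells (2000/well) attach for 2 h; next, compounds are pin-added and incubated 48 h at 37 °C; finally, luciferase reagent is added and luminescence read after 15 min.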
PKM2 activator: activators of human pyruvate kinase M2. actives 0.34% (n = 260,000). P14618. Potency, µM (doses to about 57.5 µM), most hits filed as activators. purified PKM2, Kinase-Glo ATP luminescence, activation; response scale: 0% is enzyme alone, no compound; note: nearly all actives have a fitted effect of over 55% in size
Target sequence (P14618 whole entry, looked up): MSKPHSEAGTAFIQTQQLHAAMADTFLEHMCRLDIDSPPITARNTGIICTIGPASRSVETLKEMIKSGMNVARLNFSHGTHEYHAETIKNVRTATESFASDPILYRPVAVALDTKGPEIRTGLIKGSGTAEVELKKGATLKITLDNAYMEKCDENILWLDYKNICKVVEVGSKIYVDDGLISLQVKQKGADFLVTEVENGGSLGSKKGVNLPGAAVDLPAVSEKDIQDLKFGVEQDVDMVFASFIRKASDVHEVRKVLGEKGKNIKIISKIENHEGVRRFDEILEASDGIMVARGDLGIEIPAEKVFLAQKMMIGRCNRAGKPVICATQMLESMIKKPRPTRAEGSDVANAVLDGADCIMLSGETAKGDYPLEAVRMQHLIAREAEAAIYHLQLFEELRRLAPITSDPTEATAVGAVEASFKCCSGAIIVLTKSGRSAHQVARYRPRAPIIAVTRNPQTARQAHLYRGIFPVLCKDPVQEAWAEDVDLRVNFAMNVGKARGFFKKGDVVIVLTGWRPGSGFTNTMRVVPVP
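Purified hPK-M2 (>95% pure) converted ADP (0.1 mM final) to ATP with 0.5 mM PEP in 50 mM imidazole pH7.2, KCl, MgCl2, Tween 20, BSA; 1 h at room temperature. ATP detected by Kinase-Glo luminescence.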
IL2 activator: activates IL-2 in a cell-based reporter assay. AID 652025. activation, % (series mostly up to about 46 µM). actives 0.065% (n = 360,000). IL-2 activation reporter assay, cell-based qHTS; stimulated with anti-CD3/CD4/CD28 beads; in transgenic mouse T cells; in the data active = activation above about 50%; inconclusive = mostly about 30% to 49%
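Screening format: compound pinned onto unstimulated transgenic mouse T cells, 60 min incubation, then anti-CD3/anti-CD4/anti-CD28 bead stimulation for 18 hours at 37 degrees C, followed by EGFP and DsRed detection.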
Apoferritin bind: binds horse apoferritin like a general anesthetic; P02791; apoferritin/1-aminoanthracene competitive binding, fluorescence; Potency, µM (titrated, usually from 77.5 µM), actives largely listed as inhibitors; actives 0.074% (n = 350,000); AID 485281; note: nearly all actives have a fitted effect of over 20% in size
Target sequence (P02791 2-175 limits assumed): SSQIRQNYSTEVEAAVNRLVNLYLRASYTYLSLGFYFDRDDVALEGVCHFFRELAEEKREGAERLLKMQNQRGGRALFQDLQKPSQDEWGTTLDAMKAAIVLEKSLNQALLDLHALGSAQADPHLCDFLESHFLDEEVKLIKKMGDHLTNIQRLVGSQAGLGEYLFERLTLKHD
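Horse-spleen apoferritin (10 uM) was mixed with 50% saturated 1-aminoanthracene in PBS, exposed to compounds for 10 min at room temperature, and read for fluorescence (ex 380 nm, em 535 nm). Competitive displacement was fitted with a four-parameter Hill equation.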
Integrin act MD: activators of alpha7 integrin expression for muscular dystrophy | alpha7betagal myoblasts, beta-gal FDG fluorescence, 48 h | Potency, µM (titrated, usually from 38.3 µM), actives largely listed as activators | actives 0.064% (n = 350,000) | AID 624291; note: nearly all actives have a fitted effect of over 60% in size
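Alpha7betagal+/- myoblasts (passage 13) were plated 16-24 hr, then exposed to compounds (1:260 dilution of DMSO stock) for 48 hours at 37C. After MPER lysis, β-galactosidase reporter activity was read as FDG fluorescence (ex 480/em 540) after 30 minutes.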
A number is an active result; - = inactive; ? = inconclusive; . = no result given; [ ] = remark or other dose. Unless noted, calls come from the whole dose curve; as a rule, active = well fitted curve in the direction sought with a large enough effect; inconclusive = small, poorly fitted or top-dose-only effect, or another doubt; inactive = no such curve, though single readings can be large; an effect the other way counts as inactive or inconclusive.

SMILES	BRCA1 expr up	PKM2 activator	IL2 activator	Apoferritin bind	Integrin act MD
Cc1oc(-c2cccc(Cl)c2)nc1CN1CCCC(C(=O)N2CCN(c3ccc(F)cc3)CC2)C1 (stereo not given)	.	.	.	-	.
Cc1cc(C)c2c(CC(=O)Nc3nnc(CC(C)C)s3)coc2c1	.	.	.	-	.
CCc1ccc(NC2=NCC(c3ccccc3)S2)cc1 (stereo not given)	11µM	-	-	-	-
Cc1cc2c(s1)c1cnn(CC(=O)N3CCOCC3)c(=O)c1n2C	-	.	.	.	.
NC(=S)NCCC[C@H](N)C(=O)O	.	.	.	-	.
O=C1C2=CC[C@H]3C(=O)N(C4CCCCC4)C(=O)[C@@H]3[C@@H]2[C@H](O)[C@@H]2O[C@H]12	.	.	.	-[15.3 µM]	.
C/C(=N\NC(=O)C1CC1)c1ccc(C)c(C)c1	10µM	-	-	-	-
COC(=O)NC(c1cccc(F)c1)[C@@]1(C(=O)OC)CCCC1=O (stereo not given in full)	.	.	.	-[15.3 µM]	.
CCC(C(=O)Nc1ccc2c(c1)OCCO2)n1nnc2ccccc2c1=O (stereo not given)	10µM	.	-	-	-
Cc1ccc(/C=N/n2nnnc2N)cc1	6.3µM	.	-	.	-
Cc1c(Cl)ccc2sc(N3CCN(C(=O)c4ccco4)CC3)nc12	?	.	.	-	.
COCCN1CCN(C(=O)c2ccc3oc(CCCc4ccccc4)nc3c2)CC1	13µM	-	-	-	-
Cc1nn(C(=O)c2cccc(F)c2)c(C)c1S(=O)(=O)N1CCOCC1	-	.	.	-	.
O=C(Nc1ccc2nc(-c3ccccc3)[nH]c2c1)c1ccco1	?	-	-	-	-
S=c1[nH]nc(-c2ccncc2)n1/N=C/c1cn(-c2ccccc2)nc1-c1ccccc1	12.6µM	-	-	-	-
O=[N+]([O-])c1ccc(CNc2ccc(F)cc2)s1	-	-	-	?	-
CC12CCC(=O)N1C(C(=O)Nc1nnc(SCc3ccc(F)cc3)s1)CS2 (stereo not given)	-	-	-	22µM	-
COc1ccccc1NC(=O)C1=C(C)NC(=O)NC1c1ccccc1[N+](=O)[O-] (stereo not given)	-	25.1µM	-	-	-
N#Cc1cccc(-c2csc(C(O)c3ccc(F)cc3)n2)c1 (stereo not given)	7.9µM	.	-	.	.
O=C(NCCc1cccs1)c1ccc(Cn2c(SCc3ccc(F)cc3)nc3cccnc32)cc1	.	.	.	-	.
CCOC(=O)c1sc(N(Cc2ccccc2)C(=O)CSc2nnc(C3CC3)n2N)nc1C	8.91µM	-	-	?	-
Cc1ccc(N2C(=O)c3ccccc3C2Nc2ccc(S(=O)(=O)N3CCOCC3)cc2)nc1 (stereo not given)	14.1µM	-	-	-	-
CCc1ccc(OCC(=O)Nc2ncn[nH]2)c(Br)c1	.	.	.	-	.
O=C(COC(=O)CNC(=O)c1ccc(Cl)cc1Cl)NCC1CCCO1 (stereo not given)	-	.	-	.	-
O=C(Nc1ccc([N+](=O)[O-])cc1Cl)c1ccccc1O	-	.	.	.	.
SMILES	BRCA1 expr up	PKM2 activator	IL2 activator	Apoferritin bind	Integrin act MD
COc1ccc(CCn2nc(C)c([N+](=O)[O-])c2C)cc1	8.9µM	-	-	-	-
Cc1cc(=O)oc2cc(NC(=O)c3cc4ccccc4o3)ccc12	.	-	.	-	.
CCOC(=O)c1ccc(N2Cc3ccccc3C2=NC(=O)c2cccs2)cc1	10µM	-	-	-	-
C=C(C)CSc1nnc(-c2cccc(Cl)c2)n1N	12.6µM	-	-	?	-
Cc1ccc(Cn2c(CCNC(=O)c3cccc(C)c3)nc3ccccc32)cc1	-	.	.	-	.
CCC1CCCCN1S(=O)(=O)c1ccc(C(=O)N(CCCN(C)C)c2nc3cc4c(cc3s2)OCO4)cc1 (stereo not given)	-	-	-	56.2µM	-
O=C(CSc1nnc(C2CC2)n1C1CC1)c1cccs1	-	.	-	.	10µM
CCn1c(COc2ccc(OC)cc2)nc2ccccc21	11µM	-	-	?	-
O=C(O)c1cc(N=Cc2c(O)c3ccccc3oc2=O)ccc1O	-	.	-	-	7.1µM
Oc1ccc(-c2csc(Nc3ncccn3)n2)c(O)c1	4.47µM	-	-	-	-
CCn1cc(C(=O)NCc2ccco2)c2cc(OC)c(OC)cc2c1=O	-	-	-	-	-
Cc1ccc(-c2nc3ccccc3[nH]2)cn1	7.9µM	-	-	-	-
Cc1ccc2c3c([nH]c2c1C)-c1nonc1CC3	8.91µM	-	-	-	-
NCCN(Cc1ccc(Cl)c(Cl)c1)c1ccc(Br)cn1	-	.	.	.	.
CN(C)C(=S)SCC(=O)Nc1ccc(Cl)cc1Cl	10µM	-	-	-	-
O=C(O)c1ccc(-c2nnc(-c3cccc(Br)c3)o2)cc1	2.82µM	.	-	-	-
COc1ccc(-n2c(=O)c3ccc(C(=O)NCc4ccc(C)cc4)cc3n(CC(=O)Nc3ccc(C)cc3)c2=O)cc1	-	.	.	?	.
O=C(COc1ccc(Cl)cc1Cl)Nc1ccc(Cl)cn1	11.2µM	?	-	-	-
COc1ccc(C(=O)Cc2cc(OC)c(OC)cc2[N+](=O)[O-])cc1	11µM	-	-	-	-
COc1ccc(C(=O)Nc2cc3c4c(c2)CC(=O)N4CCC3)c(OC)c1	3.98µM	.	-	.	-
O=[N+]([O-])c1ccc(COc2cccc3cccnc23)cc1	11µM	.	-	-	-
CN(C)c1ccc(/C=C/c2ccnc3c(O)cccc23)cc1	-	.	.	.	.
CCc1nc(NCCc2ccccn2)c2nnn(Cc3ccccc3F)c2n1	-	25.1µM	-	-	-
Cc1c(Cl)cccc1NC(=O)C(CCS(C)(=O)=O)N1Cc2ccccc2C1=O (stereo not given)	.	.	.	-	.
CSCCC(=O)Nc1ccc(C(C)=O)cc1	12.6µM	-	-	-	-
SMILES	BRCA1 expr up	PKM2 activator	IL2 activator	Apoferritin bind	Integrin act MD
COc1cc(SC)ccc1C(=O)NCCOc1ccc(F)cc1	10µM	-	-	-	-
COc1cccc2nc(-c3cccs3)nc(NN3C(=O)C=C(C)C3=O)c12	.	.	.	-	.
C(=C\c1ccc2ccccc2n1)/c1cccnc1	-	.	.	.	.
CCOC(=O)c1c(Nc2ccc(OCC)cc2)nnc(-c2ccccc2)c1-c1ccccc1	-	.	.	?	.
Cc1nnc(NC(=O)C2CC(=O)N(Cc3ccccc3)C2)s1 (stereo not given)	-	-	-	-	?
Cc1ccc(CSc2ncn(-c3ccccc3)n2)cc1	11µM	-	-	?	-
COc1cccc(/C=C/C(=O)OCC(=O)c2ccccc2)c1OC	11µM	.	-	.	-
N#Cc1c(NC(=O)c2cc3nc(-c4ccc(Br)cc4)cc(C(F)(F)F)n3n2)sc2c1CCCC2	.	.	.	-	.
CC(C)CC(CSc1ccc(Br)cc1)N1CCN(CCc2ccccc2)CCC1=O (stereo not given)	.	.	.	-	.
CC(=O)c1ccc(NC(=O)Nc2cccc(Cl)c2)cc1	7.08µM	-	-	-	-
Cc1ccsc1C=Nc1ccc(O)cc1	-	-	-	?	-
CCCOc1cc(N(CC)CC)ccc1/C=C(/C#N)c1nc2ccc(C)cc2[nH]1	-	-	-	?	-
Cc1cc(C(=O)CSc2ccc3c(c2)OCCO3)c(C)n1C1CC1	11.2µM	-	-	-	-
COc1ccc(-n2[nH]c3c(cnc4ccccc43)c2=O)cc1	14.1µM	.	-	.	.
COC(=O)CSC1=C(C#N)C(c2ccccc2F)CC(=O)N1 (stereo not given)	-	28µM	-	-	-
CCOC(=O)N/N=C(\C)c1cccs1	?	-	-	-	-
COc1ccc(-c2ccc(SCc3ccccn3)nn2)cc1OC	-	-	-	-	-
